# From PubChem BioAssay (Tox21)
# Results filed as inconclusive are left out. A call without a number means that no potency is given here. A number with no mark means an inactive call. Active and inactive are the calls of the source. Unless noted, calls follow the shape of the full dose curve.
# Experiments:
# [1] = qHTS assay to identify small molecule agonists of the vitamin D receptor (VDR) signaling pathway - cell viability counter screen (AID 743224; active = well fitted curve in the direction sought with a large enough effect in the repeat runs; an effect the other way counts as inactive or inconclusive; also: series mostly up to about 63 µM; nearly all actives have a fitted effect of over 50% in size)
# Method in brief: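 Counter screen for cytotoxicity: VDR-bla cells at 2,000 cells/well, 16 h compound exposure, then CellTiter-Glo luminescence after the beta-lactamase measurement.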
# [2] = qHTS assay to identify small molecule antagonists of the vitamin D receptor (VDR) signaling pathway - cell viability counter screen (AID 743225; active = well fitted curve in the direction sought with a large enough effect in the repeat runs; an effect the other way counts as inactive or inconclusive; also: nearly all actives have a fitted effect of over 50% in size)
# Method in brief: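 In this counter screen, VDR-bla HEK 293T cells receive test compound plus 3 nM final calcitriol for 16 h at 37C. Room-temperature steps of 2 h with the beta-lactamase substrate, then 30 min with CellTiter-Glo, precede the luminescence read.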
# [3] = qHTS assay to identify small molecule agonists of the NFkB signaling pathway (AID 1159509; active = well fitted curve in the direction sought with a large enough effect in the signal ratio in the repeat runs, not every such curve was filed as active; the % refers to the signal ratio; also: series mostly up to about 61 µM)
# Method in brief: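 Beta-lactamase reporter assay run in quantitative high-throughput format on an NF-kB-responsive ME-180 line, with 5 hr compound treatment and a FRET-based blue/green fluorescence readout.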
# [4] = qHTS assay to identify small molecule agonists of the NFkB signaling pathway - cell viability counter screen (AID 1159515); also: series mostly up to about 61 µM; nearly all actives have a fitted effect of over 55% in size
# Method in brief: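 Counter screen run alongside the NFkB-bla agonist assay: ME-180 reporter cells exposed to compounds for 5 hr, then lysed with CellTiter-Glo in the same wells. Luminescence, read after 30 min, reflects viable cells.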
# [5] = qHTS assay to identify small molecule agonists of the endoplasmic reticulum stress response signaling pathway (AID 1159516; active = well fitted activation curve with a large enough effect in the signal ratio in the repeat runs, not every such curve was filed as active; the % refers to the signal ratio)
# Method in brief: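 For this screen, HeLa cells stably carrying beta-lactamase under the ER stress response element received test compounds, positive controls or DMSO for 5 hr at 37 C; B/G FRET substrate was then added and dual-wavelength emission recorded.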
# [6] = qHTS assay to identify small molecule agonists of the endoplasmic reticulum stress response signaling pathway - cell viability counter screen (AID 1159517); also: series mostly up to about 61 µM; nearly all actives have a fitted effect of over 50% in size
# Method in brief: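 Steps: seed 1,500 ESRE-bla HeLa cells per well; incubate overnight at 37 C, 5% CO2; add compounds in DMSO for 5 hr; run FRET substrate 2 hr RT; add CellTiter-Glo, wait 30 min, read luminescence.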
# [7] = qHTS assay to identify small molecule antagonists of the retinoid-related orphan receptor gamma (ROR-gamma) signaling pathway - cell viability counter screen (AID 1159520; active = well fitted curve in the direction sought with a large enough effect in the repeat runs; an effect the other way counts as inactive or inconclusive; also: nearly all actives have a fitted effect of over 50% in size)
# Method in brief: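 Tet-on ROR gamma CHO cells were given compounds for 2 hr, then doxycycline hyclate at 1 uM final, and incubated 16 hr at 37 C. Viability was measured as ATP content by CellTiter-Glo luminescence.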
# [8] = target: Nuclear receptor ROR-gamma (Homo sapiens) (UniProt P51449); test: qHTS assay to identify small molecule antagonists of the retinoid-related orphan receptor gamma (ROR-gamma) signaling pathway (AID 1159521; active = well fitted curve in the direction sought with a large enough effect in the repeat runs; an effect the other way counts as inactive or inconclusive; also: nearly all actives have a fitted effect of over 50% in size; also: potency is read from the fitted curve at half-maximal effect;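 as to activity change, negative = inhibition: CHO cells with doxycycline inducible ROR-gamma driving an RORE luciferase reporter; top concentration of the series differs between compounds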)
# Method in brief: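 Screening format: cell-based luciferase reporter in CHO cells with doxycycline-inducible RORγ. Compound pre-exposure lasts 2 h, doxycycline is 1 uM final, induction runs 16 h at 37 C, and ONE-Glo luminescence is read.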
# [9] = qHTS assay to identify small molecule agonists of the AP-1 signaling pathway - cell viability counter screen (AID 1159525); also: nearly all actives have a fitted effect of over 55% in size
# Method in brief: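 Same-well cytotoxicity counter screen of the Tox21 10K library in ME-180 cells. The readout is ATP-dependent luminescence after 5 h compound treatment. Data are normalised to DMSO and tetra n-octyl ammonium bromide controls.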
# [10] = qHTS assay to identify small molecule agonists of the AP-1 signaling pathway (AID 1159526); also: potency is read from the fitted curve at half-maximal effect
SMILES,outcome [1],outcome [2],outcome [3],outcome [4],outcome [5],outcome [6],Potency [7],Potency [8],outcome [9],Potency [10],"activity, negative = cytotoxicity [7]","activity change, negative = inhibition [8]","viability change, negative = cytotoxic [9]",activation [10]
NC(=O)c1ncn([C@@H]2O[C@H](CO)[C@@H](O)[C@H]2O)c1N,inactive,inactive,inactive,inactive,inactive,inactive,inactive,inactive,inactive,inactive,,,,
CN(C)CCn1nnnc1SCC1=C(C(=O)O)N2C(=O)[C@@H](NC(=O)Cc3csc(N)n3)[C@H]2SC1,inactive,inactive,inactive,inactive,inactive,inactive,inactive,inactive,inactive,inactive,,,,
CCCc1ccccc1O,inactive,,inactive,inactive,inactive,inactive,inactive,inactive,inactive,inactive,,,,
O=S(=O)(c1cccc2cnccc12)N1CCCNCC1,inactive,,inactive,inactive,inactive,inactive,inactive,inactive,inactive,inactive,,,,
CC(C)CCOC(=O)CC(C)C,inactive,,inactive,inactive,inactive,inactive,inactive,inactive,inactive,inactive,,,,
[O-][N+](=Nc1ccccc1)c1ccccc1,inactive,,inactive,inactive,inactive,inactive,inactive,inactive,inactive,inactive,,,,
Nc1nc(F)nc2c1ncn2[C@@H]1O[C@H](CO)[C@@H](O)[C@@H]1O,inactive,,inactive,inactive,inactive,inactive,inactive,inactive,inactive,inactive,,,,
NC(=O)CCCCC1CCSS1 (stereo not given),inactive,,inactive,inactive,inactive,inactive,inactive,inactive,inactive,inactive,,,,
CCCCCN(CCCCC)C(=O)C(CCC(=O)O)NC(=O)c1ccc(Cl)c(Cl)c1 (stereo not given),inactive,inactive,inactive,inactive,inactive,inactive,inactive,inactive,inactive,inactive,,,,
NCCN1CCNC1=O,inactive,,inactive,inactive,inactive,inactive,inactive,inactive,inactive,inactive,,,,
CC(C)CCCC(C)NCCC(C)C (stereo not given),inactive,,inactive,inactive,inactive,inactive,inactive,inactive,inactive,inactive,,,,
C=CC(=O)N1CCOCC1,inactive,,inactive,inactive,inactive,inactive,inactive,inactive,inactive,inactive,,,,
Cc1ncc(CSSCc2cnc(C)c(O)c2CO)c(CO)c1O,inactive,inactive,inactive,inactive,inactive,inactive,inactive,inactive,inactive,inactive,,,,
CN(C)C(=O)Nc1ccccc1,inactive,,inactive,inactive,inactive,inactive,inactive,inactive,inactive,inactive,,,,
O=C(O)/C=C/c1ccc(/C=C/C(=O)O)cc1,inactive,,inactive,inactive,inactive,inactive,inactive,inactive,inactive,inactive,,,,
C=C(C)C(=O)OCCC(C)OC(=O)C(=C)C (stereo not given),inactive,inactive,inactive,inactive,inactive,inactive,inactive,inactive,inactive,inactive,,,,
CCCCCCCCCCCCI,inactive,inactive,inactive,inactive,inactive,inactive,inactive,inactive,inactive,inactive,,,,
c1cc(CN2CCCCC2)cc(OCCCNc2nc3ccccc3s2)c1,inactive,,inactive,inactive,inactive,inactive,inactive,26.6 µM (active),inactive,26.8 µM (active),,,,
CC/C=C\CCCCO,inactive,inactive,inactive,inactive,inactive,inactive,inactive,inactive,inactive,inactive,,,,
O=C(O)C(O)[C@H](O)[C@@H](O)[C@H](O)[C@H](O)CO (stereo not given in full),inactive,inactive,inactive,inactive,inactive,inactive,inactive,inactive,inactive,inactive,,,,
COc1ccc(N=[N+]([O-])c2ccc(OC)cc2)cc1,inactive,,inactive,inactive,inactive,inactive,inactive,inactive,inactive,inactive,,,,
CCCCOCC(C)OCC(C)O (stereo not given),inactive,inactive,inactive,inactive,inactive,inactive,inactive,inactive,inactive,inactive,,,,
Cn1ccc2cc3c(cc21)CCN3C(=O)Nc1cccnc1,inactive,inactive,inactive,inactive,inactive,inactive,,,,,-0.672% [at 19 µM],207% [at 19 µM],0.227% [at 15.8 µM],-5.75% [at 15.8 µM]
CCCC(=O)O[C@]1(C(=O)CCl)[C@@H](C)C[C@H]2[C@@H]3CCC4=CC(=O)C=C[C@]4(C)[C@@]3(F)C(=O)C[C@@]21C,inactive,,inactive,inactive,inactive,inactive,inactive,10.6 µM (active),inactive,inactive,,,,
C=C(C)C1CC=C(C)C(O)C1 (stereo not given),inactive,inactive,inactive,inactive,inactive,inactive,inactive,inactive,inactive,inactive,,,,

SMILES,outcome [1],outcome [2],outcome [3],outcome [4],outcome [5],outcome [6],Potency [7],Potency [8],outcome [9],Potency [10],"activity, negative = cytotoxicity [7]","activity change, negative = inhibition [8]","viability change, negative = cytotoxic [9]",activation [10]
O=c1[nH]c2ccccc2c(=O)n1CCCl,inactive,,inactive,inactive,inactive,inactive,inactive,inactive,inactive,inactive,,,,
CN1[C@@H]2CC[C@H]1CC(NC(=O)n1c(=O)[nH]c3ccccc31)C2 (stereo not given in full),inactive,,inactive,inactive,inactive,inactive,inactive,inactive,inactive,inactive,,,,
C=CCSCC1Nc2cc(Cl)c(S(N)(=O)=O)cc2S(=O)(=O)N1 (stereo not given),inactive,inactive,inactive,inactive,inactive,inactive,inactive,inactive,inactive,inactive,,,,
Nc1nc2c(ncn2CCC(CO)CO)c(=O)[nH]1,inactive,,inactive,inactive,inactive,inactive,inactive,inactive,inactive,inactive,,,,
CCOC(=O)Nc1ccc2c(c1)N(C(=O)CCN1CCOCC1)c1ccccc1S2,inactive,inactive,inactive,inactive,inactive,inactive,inactive,inactive,inactive,inactive,,,,
CCCc1ccc(N)cc1,inactive,inactive,inactive,inactive,inactive,inactive,inactive,inactive,inactive,inactive,,,,
c1ccc(CCCc2ccccn2)cc1,inactive,,inactive,inactive,inactive,inactive,inactive,inactive,inactive,inactive,,,,
OCC(CO)(CO)COCC(CO)(CO)CO,inactive,inactive,inactive,inactive,inactive,inactive,inactive,inactive,inactive,inactive,,,,
CCN1CCN(c2cc3c(cc2F)c(=O)c(C(=O)O)cn3C2CC2)CC1,inactive,inactive,inactive,inactive,inactive,inactive,inactive,inactive,inactive,inactive,,,,
CC1=CC(C)C(C=O)C(C)C1 (stereo not given),inactive,,inactive,inactive,inactive,inactive,inactive,inactive,inactive,inactive,,,,
COc1cc(CCC(C)=O)ccc1O,inactive,inactive,inactive,inactive,inactive,inactive,inactive,inactive,inactive,inactive,,,,
CNC(=O)c1c(I)c(NC(=O)CCCCC(=O)Nc2c(I)c(C(=O)O)c(I)c(C(=O)NC)c2I)c(I)c(C(=O)O)c1I,inactive,,inactive,inactive,inactive,inactive,inactive,inactive,inactive,inactive,,,,
CCc1cc(S(=O)(=O)O)c2cc(C(C)C)cccc1-2,inactive,inactive,inactive,inactive,inactive,inactive,inactive,inactive,inactive,inactive,,,,
CCC(=O)/C=C/c1ccc(OC)cc1,inactive,inactive,inactive,inactive,inactive,inactive,inactive,inactive,inactive,inactive,,,,
CC(C)(O)Cc1ccccc1,inactive,inactive,inactive,inactive,inactive,inactive,inactive,inactive,inactive,inactive,,,,
COC(C(=O)O)c1ccccc1 (stereo not given),inactive,inactive,inactive,inactive,inactive,inactive,inactive,inactive,inactive,inactive,,,,
CC(O)CN(CCCN(C)C)CCCN(C)C (stereo not given),inactive,inactive,inactive,inactive,inactive,inactive,inactive,inactive,inactive,inactive,,,,
C=C(C)C(=O)NCCC[N+](C)(C)C,inactive,inactive,inactive,inactive,inactive,inactive,inactive,inactive,inactive,inactive,,,,
CC(=O)CCc1ccc(O)cc1,inactive,inactive,inactive,inactive,inactive,inactive,inactive,inactive,inactive,inactive,,,,
Oc1ccc2c(c1)OC[C@@H](N1CCC(O)(c3ccc(F)cc3)CC1)[C@H]2O,inactive,inactive,inactive,inactive,inactive,inactive,inactive,inactive,inactive,inactive,,,,
COC(=O)C1=C(C)NC(C)=C(C(=O)OCC(C)=O)C1c1ccccc1[N+](=O)[O-] (stereo not given),inactive,inactive,inactive,inactive,inactive,inactive,inactive,inactive,inactive,inactive,,,,
CCO[Si](C)(OCC)OCC,inactive,inactive,inactive,inactive,inactive,inactive,inactive,inactive,inactive,inactive,,,,
CC(C)=CC(=O)O,inactive,inactive,inactive,inactive,inactive,inactive,inactive,inactive,inactive,inactive,,,,
Cc1ccc(N)cc1[N+](=O)[O-],inactive,inactive,inactive,inactive,inactive,inactive,inactive,inactive,inactive,inactive,,,,
